± gives the standard deviation of the averaged measurements. In all, about 25,000 sequences were measured (“ln(normalized median fluorescence intensity)”: median about 10, highest 2% from about 12 on). The sample holds the highest values, similar sequences and a random draw of the others, so the mix is not that of the screen.
Each sequence was assayed on PfAP2-G AP2 domain (GST-tagged) (assay: gcPBM binding intensity (ln(normalized median fluorescence intensity)); higher = stronger DNA binding).
How it was run: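 For binding intensity, the highest Masliner-normalised natural-log median intensity across replicate spots of either probe orientation was taken. Protein bound to the array was stained with Alexa488 anti-GST antibody and scanned at 488 nm. The protein, GST-tagged P. falciparum DNA-binding domains from E. coli at about 25 μg on average, had been applied for 1 h to an Agilent 4 × 180k array of primer-extended double-stranded 36-bp intergenic genomic probes and negative controls.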

| Sequence | gcPBM binding intensity (ln) |
| --- | --- |
| TAAACACATTATATATGTACATAATAAAAAAAAAAA [XGTACX_site7907] | 11.2 ± 0.83 |
| TTCTTACATGAGTGTACACACTTTTTTTCAGAAAAT [CACACA_site4215] | 11.7 ± 1 |
| ATATAATATTACACAAGTACAAAAATTAATACTAAA [XGTACX_site482] | 11.1 ± 0.61 |
| TATTTTTTTAAAATAGGTACACAATCAAACATTTAT [XGTACX_site8785] | 11.4 ± 0.97 |
| GTTATTCTTAATTTTTGTACACATTTTTATATTATT [XGTACX_site7227] | 11.4 ± 0.7 |
| TATGTATGCCTGTTTTGTACTTAAGAAAATGTTGCT [XGTACX_site8443] | 11 ± 0.57 |
| AACATATACACGAACACACACACATATATATATATA [CACACA_site502] | 10.3 ± 0.26 |
| TTAATTAAATATTATACACACAAAAAAATAATTTTA [CACACA_site96] | 10 ± 0.16 |
| TAAATTTAAAATGACACACACTAAAATTATTTAAGT [CACACA_site4816] | 10.05 ± 0.021 |
| TTGTTCTATATATATGCATGCACGTATGTTAAATTA [TGCATGCA_site659] | 10.3 ± 0.33 |
| GTATATATGTATATGTGTACACATATTCTTAACTCA [XGTACX_site309] | 11.6 ± 0.89 |
| TGTTTGATGGTACACGTACACACCTTGCAAATATTT [CACACA_site888] | 11.8 ± 1.2 |
| TTTTTGTTTGAACACTGTACGTATAAATATAAAAGT [XGTACX_site6476] | 11.7 ± 0.84 |
| TATTTATTTATGTACGCACACAGTTGATATTAATTC [CACACA_site2754] | 11.6 ± 0.96 |
| ATATAAGATTTAAGAAGTACAATTATACAGTAGATC [XGTACX_site7501] | 11.4 ± 0.88 |
| TTTTCTCTAAAAAGGTGTACAACTAATAATGCACTG [XGTACX_site6074] | 11.7 ± 0.83 |
| GTATATATATATAAAAGTACATGTTATGAAAAAAAA [XGTACX_site5410] | 11.3 ± 0.81 |
| ATAATCCTTGGACACACACACACACTAGTAAATAAA [CACACA_site4423] | 10.9 ± 0.57 |
| TTTGAAAAAAATTAATGTACATTTGAAATGACATAT [XGTACX_site3902] | 10.8 ± 0.52 |

| Sequence | gcPBM binding intensity (ln) |
| --- | --- |
| AATATATATTTGTGTACACATTATATATATATATAT [CACACA_site6103] | 11.9 ± 1.1 |
| GGGGGTAGGGGAAGAAGTACAATGATCACTACAGTA [XGTACX_site1169] | 11.9 ± 1.3 |
| AATATACACCCGTGTACACAAATATTTACAAAACGT [CACACA_site4786] | 11.7 ± 1.1 |
| GTATATATATTTGTACGTACATATTGTTGTAAACAC [XGTACX_site8833] | 11.7 ± 0.71 |
| AAAACTATAATGAATAGTACATAAAAATGGATATAT [XGTACX_site6056] | 11 ± 0.5 |
| TGTAAATAATATAATAGTACGCATATTTTTATTGAA [XGTACX_site284] | 11.4 ± 0.78 |
| ATAAAATAAATATAACCACACACGAAAGAGAGAGAA [CACACA_site9075] | 10.09 ± 0.057 |
| TAATTTTCATATTTCTGTACATATATTATAAATATA [XGTACX_site3480] | 11 ± 0.69 |
| ATATATTAATAATTTTGTACGCATTTCCTTTTTATT [XGTACX_site1638] | 11.5 ± 1 |
| TTTATGTAATATACATGTACAGAATATAAAATATAT [XGTACX_site6906] | 11 ± 0.54 |
| TATTCAAAGAAAAACTGTACGTGTAGCAAACGTCAT [XGTACX_site7713] | 11.5 ± 0.83 |
| TTTCTTACAACAACAACAAAAAAAAATAAATAAAAT [GTGCAC_negctrl_site711] | 9.91 ± 0.16 |
| TGTATAGTCTAAAGTTGTACAAAAAAAAAAAAAAAA [XGTACX_site5764] | 11.3 ± 1 |
| TTGTTCTATTTAAGTAGTACATACACACACATATAC [XGTACX_site8484] | 11.5 ± 0.71 |
| AATAGTAAAAGATATACACACACCAAAAAATATAAT [CACACA_site5293] | 10.2 ± 0.12 |
| TGAAATAAAATTTGTACACACATATTTATTTATATA [CACACA_site6421] | 11.2 ± 0.97 |
| AACACTACATAAAACTGTACAATAGTATTTTATTAT [XGTACX_site996] | 10.9 ± 0.49 |
| TGTCTTTAAATTTCTCAACACACAGTTATAAAAAAT [CACACA_site8930] | 9.94 ± 0.099 |
| TATAAATAAATGTGTACACACATTAAAATCAAACGT [CACACA_site2340] | 11.7 ± 0.96 |

| Sequence | gcPBM binding intensity (ln) |
| --- | --- |
| TTCTTTTTCCAATTTGCACACCACAAAATTATATAT [CACACA_site2909] | 10.5 ± 0.28 |
| TATATAAATAAATGTGTACACACATTAAAATCAAAC [CACACA_site8733] | 11.6 ± 1.1 |
| TTACTTAAGAAACACACACACAAAAAAAAAAAAAAA [CACACA_site946] | 9.91 ± 0.54 |
| TTCCTTAATCAATATTGTACTTTTTATAAATTTAGT [XGTACX_site3678] | 11.4 ± 0.85 |
| TACATAATAATAAGGCGTACATAAAAATTAAAAATT [XGTACX_site8769] | 11.4 ± 1 |
| CACACCCACAAAAACACACACAAAGGTGTTCTTATA [CACACA_site1293] | 10 ± 0.13 |
| ATGCTTTTTTATAAAAGTACATAAAGTTTTTACACT [XGTACX_site7307] | 11.3 ± 0.81 |
| ATATATATATATATGTGTACACAACAAAATAAAAAA [XGTACX_site7378] | 11.7 ± 0.79 |
| AATTCTTTTTTCAACACACACACACCCGAAAATATA [CACACA_site3111] | 10.3 ± 0.28 |
| TTACATGTACAAAAGTTGCACTTCATACACTTTTAT | 11.1 ± 0.61 |
| TTAAGATGCATAAATACATGCAAAGTAAATAATTCT [TGCATGCA_site517] | 9.88 ± 0.014 |
| TATAAATATTATAATTGTACATATTATAAAAATTTT [XGTACX_site2719] | 11 ± 0.75 |
| TTTTTTTTTTTTTTTGCATGCAGGTTTTTACCCCTT [TGCATGCA_site381] | 9.84 ± 0.51 |
| TTTTTTATTAAAAGTAGTACACATGAAAAAAAAAAA [XGTACX_site5524] | 11.8 ± 1 |
| ATACATATAATATATGCATGTACCAATCAAATATAT [TGCATGCA_site192] | 10.5 ± 0.29 |
| TTAAAATTAAAAATGCGTACACATATACATAAAAAA [XGTACX_site1915] | 11.7 ± 1 |
| TGTTTACACTTTTTTTGTACACATAATTTTATTTGA [XGTACX_site3760] | 11.3 ± 0.81 |
| AAATCATATTCTTATTTTATTTTTTTTATTTTTTAT [XGTACX_negctrl_site166] | 9.55 ± 0.17 |
| ATTCGGATCTATAAGTGTACACAATCTAGCGAAAAG [XGTACX_site3088] | 11.5 ± 0.83 |

From the supplement of paper PMC11417369
